Source: PubChem (several laboratories)
Hits are enriched below; roughly 2.4% of the tested compounds scored in any of these assays.
SENP7 inh = blocks the human protease SENP7. Q9BQF6. recombinant SENP7, Z-RLRGG-aminoluciferin luminescence, 40 min. inhibition, % at 5 µM. 330,000 compounds, 1.5% hits;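 active = inhibition above about 50% at the single test dose, limit read from the data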;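 also: plate controls were DMSO with enzyme for no effect and no enzyme buffer wells for full effect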
SENP8 block-1 = SENP8 protease inhibition; purified SENP8, Z-RLRGG-aminoluciferin cleavage, luminescence; inhibition, % at 10 µM; 330,000 compounds, 1.2% hits; in the data active = inhibition above about 50%
SENP6 inh = blocks the human protease SENP6; Recombinant SENP6 catalytic domain, aminoluciferin luminescence; inhibition, % at 10 µM; 330,000 compounds, 1.8% hits;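 active = inhibition above about 50% at the single tested dose, limit read from the data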;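 also: plate controls were DMSO wells with enzyme for no effect and DMSO wells lacking enzyme for full effect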
Target sequence (Q9GZR1 628-1112 limits assumed): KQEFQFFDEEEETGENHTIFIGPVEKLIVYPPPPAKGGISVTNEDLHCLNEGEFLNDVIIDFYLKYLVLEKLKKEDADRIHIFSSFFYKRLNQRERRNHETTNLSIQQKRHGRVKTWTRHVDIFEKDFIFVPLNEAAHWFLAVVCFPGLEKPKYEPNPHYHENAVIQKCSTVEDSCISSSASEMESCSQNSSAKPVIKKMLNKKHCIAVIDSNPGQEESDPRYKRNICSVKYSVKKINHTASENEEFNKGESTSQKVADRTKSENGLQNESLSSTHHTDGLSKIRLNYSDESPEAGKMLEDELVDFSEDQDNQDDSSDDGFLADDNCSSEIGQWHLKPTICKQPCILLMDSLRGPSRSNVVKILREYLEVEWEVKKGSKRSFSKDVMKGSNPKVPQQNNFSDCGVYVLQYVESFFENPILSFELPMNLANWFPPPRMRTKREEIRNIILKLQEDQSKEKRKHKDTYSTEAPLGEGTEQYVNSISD
SENP8 block-2 = SENP8 (human) protease inhibition | Q96LD8 | inhibition, % at 20 µM | 360,000 compounds, 0.64% hits | recombinant SENP8, Nedd8 substrate fluorescence; in the data active = inhibition mostly above about 40%, no sharp cut-off; inactive = mostly below about 27%
Platelet DG rel = platelet dense granule release activity; human platelet-rich plasma, SFLLRN dense granule ATP release, luminescence; inhibition, %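 (compounds screened at 7.5 µM in platelet-rich plasma)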; 300,000 compounds, 0.22% hits;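 active = mean replicate score, as percent of positive control, at or above 50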
SENP8 confirm = confirmation of human SENP8 protease inhibitors; shares compounds with SENP7 inh; Recombinant SENP8, Z-RLRGG-aminoluciferin luminescence, 60 min; inhibition, % at 12.5 µM; 6,200 compounds, 40% hits; AID 488912;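 active = mean inhibition across replicates above about 50%, limit read from the data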
SENP6 confirm = confirmation of human SENP6 protease inhibitors | shares compounds with SENP7 inh | recombinant SENP6, Z-RLRGG-aminoluciferin luminescence | inhibition, % at 12.5 µM | 6,200 compounds, 58% hits | AID 488915
SENP7 conf = confirmation of human SENP7 protease inhibitors | shares compounds with SENP7 inh | recombinant SENP7, Z-RLRGG-aminoluciferin luminescence, 40 min | inhibition, % at 12.5 µM | 6,200 compounds, 69% hits | AID 488917
Casp3 SENP sel = selectivity test for SENP inhibitors: human caspase-3 inhibition. shares compounds with SENP7 inh. purified caspase-3, Z-DEVD-aminoluciferin luminescence, 60 min. inhibition, % at 12.5 µM. 6,200 compounds, 60% hits;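 active = mean inhibition above about 50%, limit read from the data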;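 also: plate controls were enzyme with DMSO for no effect and wells without caspase-3 for full effect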
Target sequence (P42574 28-227 limits assumed): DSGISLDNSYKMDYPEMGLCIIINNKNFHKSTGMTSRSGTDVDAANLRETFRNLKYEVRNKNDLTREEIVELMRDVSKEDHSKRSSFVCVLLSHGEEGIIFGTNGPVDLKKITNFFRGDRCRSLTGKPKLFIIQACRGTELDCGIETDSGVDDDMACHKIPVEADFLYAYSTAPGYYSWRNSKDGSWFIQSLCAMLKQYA
Luc interf = counter-screen for SENP inhibitors: luminescence interference. shares compounds with SENP7 inh. Pre-incubated SENP8/Z-RLRGG-aminoluciferin, luciferase luminescence interference. inhibition, % at 12.5 µM. 6,200 compounds, 39% hits;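 active = mean inhibition above about 50% when retested at one dose, limit read from the data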;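 also: plate controls were DMSO wells with completed reaction for no effect and substrate without enzyme for full effect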
An asterisk follows results filed as active; / = no result shown.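 The calls were made as follows, unless noted: active = mean inhibition above about 50% in the one-dose retest (limit read from the data); inactive = the rest.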

SMILES	SENP7 inh	SENP8 block-1	SENP6 inh	SENP8 block-2	Platelet DG rel	SENP8 confirm	SENP6 confirm	SENP7 conf	Casp3 SENP sel	Luc interf
O=C(Nc1ccccc1C(=O)N1CCN(Cc2ccccc2)CC1)c1ccc(F)cc1	13.5	-8.8	-15.6	13.4	-6.2	/	/	/	/	/
COc1cc(/C=C(/C#N)c2nc3ccccc3[nH]2)ccc1OC(=O)c1ccco1	70.5*	77.9*	84.3*	-295.5	16.3	52.2*	70.1*	99.4*	84.3*	37.3
O=C(O)c1cccc(-c2noc(-c3cccc(Cl)c3)n2)c1	100.7*	98.1*	99.3*	10.1	/	99.2*	100.3*	103.3*	97.5*	96.5*
CC(N=C1NS(=O)(=O)c2ccccc21)C(=O)NCc1ccncc1 (centres undefined)	-11.2	-3.8	-4.9	4.5	/	/	/	/	/	/
NS(=O)(=O)c1ccc(NC2=CC(=O)C(=O)c3ccccc32)cc1	42.1	87.7*	87.1*	49.6*	-1.6	12.1	94.3*	83.9*	14.0	15.4
COc1ccc(Cl)cc1-c1nc(SCC(=O)N(C)C2CCS(=O)(=O)C2)n[nH]1 (centres undefined)	1.4	3.6	4.7	1.9	/	/	/	/	/	/
Cc1ccccc1NC(=O)CC(=O)Nc1ccccc1C	2.3	-4.0	-20.8	12.0	1.0	/	/	/	/	/
O=C(NNc1nc2c(F)cccc2s1)c1ccc(F)cc1	-3.2	-8.4	-14.2	5.5	-0.7	/	/	/	/	/
CCc1ccc(-n2nc3cc(C)c(N)cc3n2)cc1	-16.2	48.9	68.7*	-434.1	4.6	72.8*	75.6*	96.7*	68.7*	29.6
COc1cc(C(=C(CC(=O)O)C(=O)O)c2ccc3c(c2)OCO3)cc(OC)c1OC	/	/	/	10.7	/	/	/	/	/	/
CC(Sc1ncn[nH]1)C(=O)Nc1ccc(Cl)cn1 (centres undefined)	11.0	8.4	15.3	12.4	-11.8	/	/	/	/	/
COc1cccc(-c2nnc(Nc3nc4c(F)cccc4s3)o2)c1	36.6	84.0*	90.2*	-278.4	2.7	3.9	84.2*	1.8	59.7*	50.4*
Cc1cn(CC(=O)NCc2ccccc2)c(=O)[nH]c1=O	/	/	/	12.8	/	/	/	/	/	/
Cc1ccc(S(=O)(=O)N[C@H](C(=O)N2CCC(C(=O)N[C@@H](CC(=O)O)C(=O)O)CC2)C(C)C)cc1	-3.8	-3.5	-6.5	13.2	-1.2	/	/	/	/	/
N/C(=N\OC(=O)c1ccc(Br)cc1)c1ccncc1	62.1*	25.9	58.5*	14.4	17.5	34.9	40.1	70.9*	67.9*	49.0
NC(=O)c1ccc(-c2noc(-c3cccc(Cl)c3)n2)cc1	58.2*	13.5	5.9	9.4	/	-14.4	-8.4	7.5	15.9	-2.3
CC1CC(C)(C)Nc2ccc(OC(=O)c3ccco3)cc21 (centres undefined)	-5.1	-4.2	-12.7	21.6	14.1	/	/	/	/	/
Cc1ccc(C)c(-c2nc3cc(N)ccc3o2)c1	17.1	29.6	55.1*	-412.6	0.8	26.6	27.3	69.2*	25.6	50.0*
COc1cc(/C=N/NC(=O)c2ccncc2)c([N+](=O)[O-])cc1OC	-4.8	-6.4	-8.8	21.2	-4.8	/	/	/	/	/
CCCCCC(=O)N(Cc1ccccc1)c1c(N)n(CCOC)c(=O)[nH]c1=O	-0.5	-1.3	-13.3	7.1	0.8	/	/	/	/	/
Cc1cc(=O)[nH]c(SCCOc2ccc(OC(C)C)cc2)n1	89.1*	90.7*	94.4*	7.2	1.8	91.3*	95.0*	99.5*	94.6*	58.2*
O=C(c1ccccc1)c1nnc(-c2ccccc2F)o1	96.5*	90.2*	85.3*	37.4	22.4	78.6*	95.5*	98.9*	89.7*	31.0
N#Cc1ccsc1NC(=O)COc1ccc(-c2nnco2)cc1	70.7*	70.1*	86.9*	-37.4	4.4	-22.7	65.7*	92.6*	86.9*	21.9
Cn1cc(-c2nnc(-c3ccccc3)o2)c2ccccc21	68.3*	46.9	-35.8	-338.6	1.5	14.8	12.4	15.4	17.9	6.2
O=C(O)c1cccc(NC2=C(Cl)C(=O)c3ccccc3C2=O)c1	/	/	/	-66.6	-4.7	/	/	/	/	/
SMILES	SENP7 inh	SENP8 block-1	SENP6 inh	SENP8 block-2	Platelet DG rel	SENP8 confirm	SENP6 confirm	SENP7 conf	Casp3 SENP sel	Luc interf
Cc1ccc2nc(-c3cccc(N)c3)oc2c1	97.7*	95.5*	95.3*	-260.7	23.1	32.8	97.0*	102.1*	95.3*	94.1*
Cc1cccc(NC(=O)c2onc3c2CCCC3)c1C	25.1	24.1	49.1	10.6	4.0	/	/	/	/	/
Nc1ccc(-c2nc3ccccc3o2)cc1	67.0*	55.2*	60.5*	-290.4	11.6	70.1*	65.4*	89.7*	70.1*	70.7*
Cc1cccc(-n2ncc3c(N(C)C4CCCCC4)ncnc32)c1	60.2*	67.9*	66.7*	-3.4	21.4	-12.1	-6.9	-4.0	1.2	18.9
CC1CCCN(C(=O)COC(=O)C2CCN(S(=O)(=O)c3ccc4c(c3)OCCO4)CC2)C1 (centres undefined)	-12.3	-15.0	-8.7	16.0	-44.0	/	/	/	/	/
Cc1csc(NC(=O)c2cn3ccccc3n2)n1	84.8*	69.8*	84.0*	-5.0	57.1*	65.1*	86.0*	96.8*	95.0*	16.3
O=c1ccnc(S/C=C/c2ccccc2)[nH]1	-1.9	71.3*	82.6*	8.9	9.6	78.1*	73.4*	88.8*	87.1*	75.6*
O=C(Oc1cc(=O)n2ccccc2n1)c1ccccc1	/	/	/	3.2	-14.6	/	/	/	/	/
O=Nc1c2nc3ccccc3n(O)c-2c2ccccc12	27.8	30.2	50.2*	-53.1	-0.4	11.7	14.8	37.1	52.9*	12.8
Oc1ccc2ccccc2c1N=Nc1ccccc1F	6.8	-6.4	16.2	2.5	-0.7	/	/	/	/	/
CC1CCc2nc(NC(=O)C3COc4ccccc4O3)sc2C1 (centres undefined)	43.0	44.6	74.7*	1.0	-1.6	71.5*	72.3*	91.3*	58.9*	28.3
O=C(c1ccc2c(c1)OCCO2)N1CCN(c2ncc(C(F)(F)F)cc2Cl)CC1	-13.0	1.5	-3.3	12.3	-4.0	/	/	/	/	/
Nc1c(-c2ccccc2)cnn1-c1cccc(Cl)c1	93.9*	84.3*	89.9*	6.1	14.7	89.6*	89.5*	99.1*	87.1*	81.0*
Cc1ccc(C(=O)n2c(=S)nc3ccccn32)cc1	/	/	/	/	22.4	/	/	/	/	/
Cc1cccc(C(=O)O/N=C(\N)c2ccc(Br)cc2)c1	24.7	7.9	37.8	-5.2	-2.3	/	/	/	/	/
